The text below walks through data of PubChem BioAssay (Tox21).

Assay [1] deals with Luciferin 4-monooxygenase (Photinus pyralis) (UniProt P08659). Kind of assay: qHTS assay to identify small molecule inhibitors of firefly luciferase (AID 1224835). Further: nearly all actives have a fitted effect of over 25% in size. Further: potency means the concentration at half of the fitted maximal effect. On activity change, negative = inhibition: series mostly up to about 120 µM. The method, boiled down: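 Inhibition of purified Photinus luciferase is measured by luminescence. Substrate levels (D-luciferin, ATP) sit at their KM values. Each compound is tested in a concentration series.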
In general terms: In qHTS, concentration-response curves come from the screen itself.

Assay [2] can be described thus: qHTS assay to identify small molecule agonists of the constitutive androstane receptor (CAR) signaling pathway - cell viability counter screen (AID 1224836). Further: nearly all actives have a fitted effect of over 45% in size. Further: potency means the concentration at half of the fitted maximal effect. On viability change, negative = cytotoxic: series mostly up to about 92 µM. The method, boiled down: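 HepG2-CYP2B6-hCAR, 2500 cells/well, 4 h pre-incubation; cpd 15 conc + PK11195 0.75 uM final; 23 h, 37 C/5% CO2; CellTiter-Fluor, fluorescence.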
The nature of assay [3]: qHTS assay to identify small molecule antagonists of the constitutive androstane receptor (CAR) signaling pathway - cell viability counter screen (AID 1224837). Further: nearly all actives have a fitted effect of over 45% in size. Further: potency means the concentration at half of the fitted maximal effect. On activity change, negative = cytotoxicity: series mostly up to about 92 µM. The method, boiled down:
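Cytotoxicity counter-screen: CellTiter-Fluor fluorescence after 23 h compound exposure (15-point qHTS) in double-stable HepG2-CYP2B6-hCAR cells, with 50 nM CITCO added.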

The target of assay [4] is Nuclear receptor subfamily 1 group I member 3 (Homo sapiens) (UniProt Q14994). Kind of assay: qHTS assay to identify small molecule antagonists of the constitutive androstane receptor (CAR) signaling pathway (AID 1224838).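 Further: HepG2 cells stably expressing hCAR with CYP2B6 luciferase reporter stimulated by CITCO; nearly all actives have a fitted effect of over 40% in size.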 Further: potency means the concentration at half of the fitted maximal effect. The method, boiled down: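 Antagonism measured as luciferase signal (ONE-Glo, 30 min, room temperature) in CAR-stimulated cells: HepG2-CYP2B6-hCAR double-stable line exposed 24 hr at 37 C to compound in a 15-point series plus 50 nM CITCO.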

The target is the same in assay [5]. The assay is described as follows: qHTS assay to identify small molecule agonists of the constitutive androstane receptor (CAR) signaling pathway (AID 1224839). Further: nearly all actives have a fitted effect of over 15% in size. Further: potency means the concentration at half of the fitted maximal effect.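 On activation: HepG2 cells stably carrying human CAR and a CYP2B6 luciferase reporter; series mostly up to about 92 µM.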 The method in brief:
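HepG2-CYP2B6-hCAR cells, 2500/well, 4 h pre-incubation; compounds 15 conc.; PK11195 0.75 uM final; 24 h, 37 C/5% CO2; ONE-Glo luciferase read.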

Assay [6] is described as follows: qHTS assay to identify small molecule antagonists of the estrogen related receptor signaling pathway with the pleiotropic PPARgamma coactivator (PGC) from Tox21 10K library - cell viability counter screen (AID 1224840; active means well fitted cell-killing curve with a large enough effect in the repeat runs, not every such curve was filed as active; further: nearly all actives have a fitted effect of over 40% in size; further: potency means the concentration at half of the fitted maximal effect). The method, boiled down:
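Counter-screen for cytotoxicity: after 17.5 h compound exposure at 37 C, CellTiter-Fluor reagent added to PGC/ERR cells for 30 min and fluorescence read. Cells were seeded at 2,000 per well 6 h before dosing.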

Assay [7] is described as follows: qHTS assay to identify small molecule antagonists of the estrogen related receptor signaling pathway with the pleiotropic PPARgamma coactivator (PGC) from Tox21 10K library (AID 1224841; call rule not given here; further: actives are mostly falling curves and most rising ones were filed inactive; nearly all actives have a fitted effect of over 50% in size; further: potency means the concentration at half of the fitted maximal effect; on activity, negative = inhibition: series mostly up to about 92 µM). The method in brief:
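Luminescence (One-Glo, 30 min at room temperature) after 18 h compound treatment at 37 C of PGC/ERR reporter cells plated at 2,000 cells/well and settled 6 h beforehand.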

The nature of assay [8]: qHTS assay to identify small molecule agonists of the estrogen related receptor signaling pathway with the pleiotropic PPARgamma coactivator (PGC) from Tox21 10K library (AID 1224842). Further: nearly all actives have a fitted effect of over 15% in size. The method, boiled down:
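Luminescence from One-Glo (30 min, room temperature) measured after PGC/ERR cells had 18 h at 37 C with pinned compound (23 nL in DMSO). Cells had been seeded at 2,000 per well and pre-incubated 6 h.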

Assay [9] in a line: qHTS assay to identify small molecule agonists of the hypoxia (HIF-1) signaling pathway - cell viability counter screen (AID 1224844; calls by dose curve; further: nearly all actives have a fitted effect of over 50% in size; further: potency means the concentration at half of the fitted maximal effect). The method, boiled down:
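Cytotoxicity measured by CellTiter-Glo ATP luminescence in the wells also read for beta-lactamase signal. Cells were HRE-bla ME-180 (2,000/well, 0.5% dialyzed FBS), exposed to compounds for 17 h at 37C.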

The target in assay [10] is Thyrotropin receptor (Homo sapiens) (UniProt P16473). The assay is described as follows: qHTS assay to identify small molecule agonists of the thyroid stimulating hormone receptor (TSHR) signaling pathway (AID 1224843; calls by dose curve; further: nearly all actives have a fitted effect of over 45% in size; further: potency means the concentration at half of the fitted maximal effect). The method, boiled down: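 Agonist activity read as cAMP rise via d2/cryptate HTRF competition, 1 h room-temperature detection, in HEK293 cells expressing TSHR. Fifteen-point titrations, each run in triplicate, with a 30 min room-temperature incubation beforehand.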

Records with an inconclusive call do not appear. Unmarked numbers belong to inactive results. Activity calls are given as the source filed them. Unless noted, the call rests on the fitted dose curve; in most records, active means well fitted curve in the direction sought with a large enough effect in the repeat runs; inconclusive means weak or mixed curves; inactive means no such curve, though single readings can be large; an effect the other way counts as inactive or inconclusive.
On the % scale 0 is the no-effect control and ±100 the full control effect.

Sequence of Luciferin 4-monooxygenase (Photinus pyralis) (P08659 whole entry, looked up): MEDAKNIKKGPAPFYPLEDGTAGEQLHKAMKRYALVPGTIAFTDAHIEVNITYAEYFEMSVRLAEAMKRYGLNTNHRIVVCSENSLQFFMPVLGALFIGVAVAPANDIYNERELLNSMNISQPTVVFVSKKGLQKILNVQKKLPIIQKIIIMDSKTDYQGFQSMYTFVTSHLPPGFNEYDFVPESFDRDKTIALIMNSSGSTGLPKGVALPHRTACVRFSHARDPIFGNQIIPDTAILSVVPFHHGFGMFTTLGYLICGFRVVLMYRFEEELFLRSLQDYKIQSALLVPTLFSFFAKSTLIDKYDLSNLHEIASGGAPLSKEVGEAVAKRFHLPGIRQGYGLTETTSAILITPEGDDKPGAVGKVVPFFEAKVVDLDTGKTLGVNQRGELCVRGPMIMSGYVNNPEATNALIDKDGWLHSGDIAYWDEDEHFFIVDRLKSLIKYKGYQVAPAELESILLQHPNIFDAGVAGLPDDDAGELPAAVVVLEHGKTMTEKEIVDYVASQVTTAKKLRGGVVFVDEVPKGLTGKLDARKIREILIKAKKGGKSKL
Sequence of Thyrotropin receptor (Homo sapiens) (P16473 whole entry, looked up): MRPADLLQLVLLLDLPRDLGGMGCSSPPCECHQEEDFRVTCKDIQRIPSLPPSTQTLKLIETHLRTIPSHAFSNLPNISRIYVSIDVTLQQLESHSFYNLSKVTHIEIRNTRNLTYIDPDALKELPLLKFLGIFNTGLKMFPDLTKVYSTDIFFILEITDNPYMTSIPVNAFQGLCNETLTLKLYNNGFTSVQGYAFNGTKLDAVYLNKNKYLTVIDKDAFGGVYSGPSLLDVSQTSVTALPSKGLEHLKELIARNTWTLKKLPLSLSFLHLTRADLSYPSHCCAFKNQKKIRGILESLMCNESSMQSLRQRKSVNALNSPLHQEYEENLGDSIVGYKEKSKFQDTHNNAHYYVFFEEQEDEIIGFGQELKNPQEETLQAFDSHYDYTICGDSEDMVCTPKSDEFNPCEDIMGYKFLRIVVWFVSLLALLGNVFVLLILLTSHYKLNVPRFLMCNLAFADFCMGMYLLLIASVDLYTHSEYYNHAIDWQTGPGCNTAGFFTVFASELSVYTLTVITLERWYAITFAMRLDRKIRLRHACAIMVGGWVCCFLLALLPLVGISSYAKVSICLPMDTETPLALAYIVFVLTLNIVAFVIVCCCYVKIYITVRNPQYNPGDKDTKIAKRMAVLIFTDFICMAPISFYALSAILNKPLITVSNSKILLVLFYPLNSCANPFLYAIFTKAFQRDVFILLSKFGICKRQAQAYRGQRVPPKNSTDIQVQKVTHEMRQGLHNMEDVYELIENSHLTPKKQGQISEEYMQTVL
Sequence of Nuclear receptor subfamily 1 group I member 3 (Homo sapiens) (Q14994 whole entry, looked up): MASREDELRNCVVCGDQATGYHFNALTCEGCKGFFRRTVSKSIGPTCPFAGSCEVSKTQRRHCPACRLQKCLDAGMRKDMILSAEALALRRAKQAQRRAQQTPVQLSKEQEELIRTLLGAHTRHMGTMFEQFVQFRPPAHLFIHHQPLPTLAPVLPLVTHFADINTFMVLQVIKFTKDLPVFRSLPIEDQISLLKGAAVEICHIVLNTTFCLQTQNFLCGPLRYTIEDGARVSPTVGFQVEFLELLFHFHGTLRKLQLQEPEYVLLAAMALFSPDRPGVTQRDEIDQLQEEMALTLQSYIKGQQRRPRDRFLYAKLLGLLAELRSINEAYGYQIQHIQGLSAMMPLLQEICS

Consider `Cc1cccc(OCCOc2cccc(C)c2)c1`, for which the Potency result in assay [1], in [2], in assay [3], in assay [4], in [6] and in [7] was “inactive” throughout. The Potency entry in [8] and in assay [9] was “inactive” each time. In addition, in assay [5], the Potency was 29 µM (active).

`CC(C)CC=O`: the Potency result in assay [1], in assay [2], in assay [3], in assay [4], in assay [5] and in assay [6] was “inactive” in each case. In assay [10], the Potency entry was “inactive”.

Consider `CCCCOC(=O)/C=C\C(=O)OCCCC`, for which the Potency result in [1], in [2], in assay [3], in [4], in assay [5] and in [6] was “inactive” each time. Further, the Potency result in assay [7], in assay [8], in assay [10] and in [9] was “inactive” each time.

Turning to `CC[C@H](C)[C@H](N)C(=O)O`, the Potency entry in assay [1], in assay [2], in [3], in assay [4], in assay [5] and in assay [6] was “inactive” throughout. The Potency entry in [7], in assay [8] and in [10] was “inactive” each time.

With `Nc1nc(N)c2nc(CNc3ccc(C(=O)N[C@@H](CCC(=O)O)C(=O)O)cc3)cnc2n1`, the Potency result in assay [1], in assay [2], in [3], in assay [5], in assay [6] and in assay [8] was “inactive” in each case. Besides, the Potency result in [10] and in [9] was “inactive” each time. The Potency was 0.0404 µM (active) in assay [4] and 0.114 µM (active) in assay [7].

Consider `CCCC[C@H]1CN(CC2CCOCC2)C(=O)OC12CCN(C1(C)CCN(C(=O)c3c(C)ncnc3C)CC1)CC2`, for which the Potency result in assay [1], in [2], in [3], in [4], in assay [5] and in [6] was “inactive” throughout. For the same molecule, the Potency result in assay [7], in assay [8], in assay [10] and in assay [9] was “inactive” throughout.

Turning to `CC(=O)N(CC(=O)N(C)C)c1ccccc1`, the Potency result in assay [1], in assay [2], in assay [3], in [4], in [5] and in assay [6] was “inactive” throughout. Moreover, the Potency entry in [7], in assay [8] and in assay [10] was “inactive” each time.

In the case of `O=CNc1ccccc1`, the Potency entry in assay [1], in assay [2], in [3], in [4], in assay [5] and in assay [6] was “inactive” each time. In addition, the Potency entry in assay [7], in assay [8] and in [9] was “inactive” each time.

As to `CC[C@H](C)[C@@H](C(=O)O)n1sc2ccccc2c1=O`, the Potency in assay [1] is 17.8 µM (active). Moreover, the Potency result in assay [2], in assay [3], in assay [4], in assay [5], in [6] and in assay [10] was “inactive” throughout.

`CC/C(=C\C(=N/O)C(N)=O)C(C)[N+](=O)[O-]` (stereo not given): the Potency entry in assay [1], in assay [2], in [3], in [4], in [5] and in [6] was “inactive” throughout. For the same molecule, the Potency result in assay [7], in assay [8], in assay [10] and in assay [9] was “inactive” each time.

Consider `Cc1occc1S`, for which the Potency entry in assay [1], in assay [2], in assay [3], in assay [4], in [5] and in assay [6] was “inactive” each time. For the same molecule, the Potency entry in assay [7], in [8], in assay [10] and in assay [9] was “inactive” in each case.

As for `Cc1ccc(C)o1`, the Potency entry in assay [1], in assay [2], in assay [3], in assay [4], in assay [5] and in assay [6] was “inactive” throughout. For the same molecule, the Potency result in assay [7], in [8], in assay [10] and in assay [9] was “inactive” throughout.

`Cn1c(N)nc2nc[nH]c2c1=O`: the Potency result in assay [1], in assay [2], in assay [3], in [5], in [6] and in [10] was “inactive” in each case. Also, in assay [9], the Potency result is “inactive”. The Potency in assay [4] was 48 µM (active).

With `Cn1c(=O)c2c(ncn2CC(O)CO)n(C)c1=O` (stereo not given), the Potency entry in assay [1], in [2], in [3], in [4], in [5] and in assay [6] was “inactive” throughout. Moreover, the Potency entry in assay [7], in assay [8] and in assay [10] was “inactive” throughout.

As for `c1ccc(-c2nc[nH]c2-c2ccccc2)cc1`, the Potency entry in assay [1], in assay [2], in assay [3], in assay [4], in assay [5] and in assay [6] was “inactive” in each case. Moreover, the Potency result in assay [10] and in [9] was “inactive” in each case.

With `CC(CN)CCCN` (stereo not given), the Potency entry in [1], in assay [2], in assay [3], in assay [4], in [6] and in assay [7] was “inactive” each time. In addition, the Potency entry in assay [8] and in [10] was “inactive” each time.

On to `CC(C)(C)c1ccc(S)cc1`, for which the Potency entry in [1], in assay [2], in assay [3], in assay [4], in [6] and in assay [10] was “inactive” throughout. Further, in assay [9], the Potency entry was “inactive”.

`CC(C)NCC(O)c1cc(O)cc(O)c1` (stereo not given): the Potency result in [1], in [2], in assay [3], in [4], in assay [6] and in assay [8] was “inactive” each time. Besides, the Potency result in assay [9] is “inactive”. In addition, the Potency in assay [10] is 10.6 µM (active).

Regarding `O=S1(=O)c2cccc3cccc(c23)N1CCCN1CCN(c2ccc(F)cc2)CC1`, the Potency entry in [1], in assay [2], in assay [3], in [4], in [6] and in [7] was “inactive” throughout. In addition, the Potency entry in assay [8], in assay [10] and in assay [9] was “inactive” each time.

As for `CC(=O)SCc1ccco1`, the Potency entry in assay [1], in [2], in assay [3], in [4], in assay [5] and in assay [6] was “inactive” throughout. In addition, the Potency result in assay [10] and in [9] was “inactive” each time.

For `Cc1cc(C)c(S(=O)(=O)O)cc1N=Nc1cc(S(=O)(=O)O)c2ccccc2c1O`, the Potency in assay [1] was 1.42 µM (active); in [2] it was 61.1 µM (active); in assay [3], 61.1 µM (active); in assay [6], 34.4 µM (active). Also, the Potency result in assay [4], in assay [5], in assay [10] and in assay [9] was “inactive” each time.

Take `CCCCOc1cc(C(=O)OCCN(CC)CC)ccc1N`: the Potency result in assay [1], in [2], in assay [3], in assay [4] and in [6] was “inactive” in each case.

With `CCOc1cc(OCC)c(C(=O)CCC(=O)O)cc1OCC`, the Potency result in assay [1], in [2], in assay [3], in [4], in assay [5] and in [6] was “inactive” throughout. In addition, the Potency result in assay [9] is “inactive”.

`O=C(O)Cn1c(C(=O)Nc2nc(-c3ccccc3Cl)cs2)cc2ccccc21`: the Potency in [1] was 13.8 µM (active); in [9], 8.49 µM (active). Also, the Potency result in assay [2], in assay [3], in assay [4], in assay [6], in [7] and in assay [8] was “inactive” throughout. Also, the Potency result in assay [10] was “inactive”.

Turning to `O=C(O)[C@@H]1[C@H]2C[C@H]3c4[nH]c5ccccc5c4CCN3C[C@@H]2CC[C@@H]1O`, the Potency entry in assay [1], in assay [2], in [3], in [4], in [6] and in assay [7] was “inactive” each time. Further, the Potency entry in assay [8], in assay [10] and in assay [9] was “inactive” in each case.

For `O=C(C(=O)c1ccc(Br)cc1)c1ccc(Br)cc1`, in assay [1], the activity change, negative = inhibition is 1.95% [at 23.6 µM]. The viability change, negative = cytotoxic in assay [2] is 3.05% [at 19 µM]; in [6] it was 3.02% [at 19 µM]. Besides, the activity change, negative = cytotoxicity in assay [3] was -2.27% [at 19 µM]. Moreover, the activity, negative = inhibition in assay [4] was 0.195% [at 19 µM]. The activation in [8] was 2.38% [at 19 µM]; in assay [10], 3.26% [at 19 µM].
